Bioassay records deposited in PubChem BioAssay by Broad Institute.
Glyco luc inh: increase of ERlucT glycosylation luciferase signal, primary screen, N-linked glycosylation inhibitor project, D54 ERlucT cells, luminescence, set 2; D54 ERlucT glycosylation luciferase reporter, 24 h; percent of 100 nM tunicamycin response; reporter increase, % at 12.5 µM; 360,000 compounds, 0.23% hits;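 active means mean luciferase reporter signal, scaled so untreated is 0 and the glycosylation-blocking control 100, at or above a set limit in every replicate; inconclusive means mean reaches the limit but not every replicate does; inactive means mean below the limit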;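 further: luciferase carries N-glycosylation sites so blocking glycosylation raises the light; 0% = median of neutral control wells and 100% = median of 100 nM tunicamycin wells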
Keap1 Nrf2 FP: Keap1-Nrf2 protein-protein interaction inhibitors, primary screen, biochemical, fluorescence polarization, single point | Kelch-like ECH-associated protein 1 (Homo sapiens), Q14145 | Keap1 Kelch-Nrf2 peptide fluorescence polarization, 1536-well | inhibition, % at 9.4 µM | 340,000 compounds, 0.15% hits | AID 504523, 2011; in the data active means inhibition above about 12%; inconclusive means no clear call, values can overlap the other calls; inactive means below about 7.3%;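 further: human Keap1 Kelch domain with fluorescein labeled Nrf2 9mer peptide probe; 0% = neutral control wells and 100% = peptide positive control; higher means more block of Keap1 binding to Nrf2 peptide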
HDAC3 inhib: HDAC3 deacetylase inhibitors, primary screen, biochemical, fluorescence, cell-free homogeneous; AID 2718, 2010; 320,000 compounds, 0.15% hits; Histone deacetylase 3 (Homo sapiens), O15379; recombinant HDAC3, fluorogenic peptide/trypsin coupled; inhibition, % at 8.3 µM; in the data active means inhibition above about 26%, passing the limit was not always enough; inconclusive means no clear call, values can overlap the other calls
C-LANA FP: inhibitors of KSHV C-LANA binding to DNA, primary screen, biochemical, fluorescence polarization, FAM-LBS DNA, MBP-C-LANA, single point; Kaposi's sarcoma herpesvirus LANA C-terminal domain (residues 932-1162) DNA binding; inhibition, % at 9 µM; 340,000 compounds, 0.078% hits;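 active means highest replicate inhibition at or above 60% at 9 µM, even if other replicates fall short; inactive means all replicates below 60% inhibition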;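 further: 0% = neutral control wells and 100% = 4 µM acridine orange control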
Casp6 inh: human caspase-6 inhibitors, primary screen, biochemical, VEID-R110 fluorescence, single point, set 2 | P55212 | purified caspase-6, Z-VEID-R110 cleavage fluorescence | inhibition, % at 12.5 µM | 350,000 compounds, 0.53% hits | AID 686996, 2013;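 active means mean inhibition across replicates at least about 35%, with every replicate also reaching that limit, limit read from the data; inconclusive means only one of the two criteria met; inactive means neither criterion met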;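 further: 0% = median of neutral control wells and 100% = no fluorescence left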
NSD2 inh: NSD2 histone methyltransferase inhibitors, primary screen, biochemical, AlphaScreen, single concentration, set 2; NSD2 peptide methylation, 120 min; inhibition, % at 12.5 µM; 310,000 compounds, 0.54% hits; AID 743445, 2014; in the data active means inhibition above about 50%
Target sequence (O96028 whole entry, looked up): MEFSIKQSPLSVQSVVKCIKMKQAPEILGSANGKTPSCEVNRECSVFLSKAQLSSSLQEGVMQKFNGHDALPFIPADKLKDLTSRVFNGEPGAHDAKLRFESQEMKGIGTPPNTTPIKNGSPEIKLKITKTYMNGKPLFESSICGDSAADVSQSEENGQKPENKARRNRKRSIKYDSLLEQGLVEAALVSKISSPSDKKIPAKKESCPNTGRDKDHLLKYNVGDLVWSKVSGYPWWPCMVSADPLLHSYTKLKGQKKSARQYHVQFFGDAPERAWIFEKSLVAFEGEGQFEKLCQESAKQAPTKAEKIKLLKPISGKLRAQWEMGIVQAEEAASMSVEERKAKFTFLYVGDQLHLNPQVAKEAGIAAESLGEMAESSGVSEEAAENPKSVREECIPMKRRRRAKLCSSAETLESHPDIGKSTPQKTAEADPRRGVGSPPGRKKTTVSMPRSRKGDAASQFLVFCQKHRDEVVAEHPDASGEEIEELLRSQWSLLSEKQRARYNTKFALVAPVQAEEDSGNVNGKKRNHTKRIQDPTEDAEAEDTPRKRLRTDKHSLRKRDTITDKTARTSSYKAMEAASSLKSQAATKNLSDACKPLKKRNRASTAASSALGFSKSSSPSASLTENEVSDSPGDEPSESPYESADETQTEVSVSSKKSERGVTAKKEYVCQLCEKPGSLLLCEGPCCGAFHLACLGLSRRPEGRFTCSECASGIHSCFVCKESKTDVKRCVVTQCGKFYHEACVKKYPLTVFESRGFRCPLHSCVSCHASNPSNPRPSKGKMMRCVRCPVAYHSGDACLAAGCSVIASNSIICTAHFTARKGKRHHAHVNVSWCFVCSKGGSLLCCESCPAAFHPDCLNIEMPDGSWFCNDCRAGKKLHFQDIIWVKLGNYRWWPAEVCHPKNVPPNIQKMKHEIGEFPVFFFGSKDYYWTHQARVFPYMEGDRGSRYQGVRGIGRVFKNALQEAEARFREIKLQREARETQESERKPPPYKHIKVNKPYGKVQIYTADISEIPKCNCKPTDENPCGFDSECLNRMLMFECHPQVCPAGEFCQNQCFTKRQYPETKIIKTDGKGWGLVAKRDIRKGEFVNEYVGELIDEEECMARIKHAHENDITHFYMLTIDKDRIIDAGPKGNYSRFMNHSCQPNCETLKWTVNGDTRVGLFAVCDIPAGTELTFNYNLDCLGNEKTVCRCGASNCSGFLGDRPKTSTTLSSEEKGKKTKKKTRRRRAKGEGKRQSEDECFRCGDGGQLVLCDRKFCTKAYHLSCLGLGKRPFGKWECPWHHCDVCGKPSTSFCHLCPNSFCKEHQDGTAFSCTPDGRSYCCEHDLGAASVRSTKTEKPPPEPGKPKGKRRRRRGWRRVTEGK
Starred values were filed as active, the others as inactive; ? = inconclusive; . = no result given. This is a sample that favours compounds with a hit; in the whole collection about 1.1% have one here.

SMILES | Glyco luc inh | Keap1 Nrf2 FP | HDAC3 inhib | C-LANA FP | Casp6 inh | NSD2 inh
C#CC(C)(C)NC(=O)c1ccc(-c2ccccc2F)cc1 | 0 | -3 | 1 | -1 | 44* | 14
Cn1c(=O)n(C)c2cc(S(=O)(=O)Nc3ccccc3)ccc21 | 6 | 2 | -4 | 0 | 7 | 1
CCOC(=O)CC(NS(=O)(=O)c1ccc(OC)c(OC)c1)c1cccc([N+](=O)[O-])c1 (stereo unspecified) | 2 | 3 | 5 | -1 | 4 | 0
C[C@@H]1CN([C@@H](C)CO)C(=O)c2cccc(NS(=O)(=O)c3cn(C)cn3)c2O[C@@H]1CN(C)S(=O)(=O)c1ccc(F)cc1 | . | . | . | . | 0 | .
Cc1ccc(C(=O)n2nc(-c3ccco3)nc2N)cc1 | 0 | -4 | 40* | 1 | . | 1
CCOC(=O)C(=O)N/N=C/c1ccco1 | -1 | -8 | 9 | -1 | 36* | 4
Nc1nc(-c2ccco2)nn1C(=O)c1ccccc1Cl | 3 | 0 | . | -1 | -6 | -1
CN(C)C(=O)c1cccc(-c2ccc3c(c2)[C@@H]2[C@@H](CCN2C(=O)C2CCC2)[C@H](CO)N3)c1 | . | . | . | . | 2 | .
COC1=Nc2ccccc2N2CCN=C12 | 1 | . | . | . | -1 | -5
NC(=O)NC(=O)Nc1ccccc1Cl | 5 | 2 | 4 | -1 | . | -2
Cc1cc(=O)c2c(o1)C(=O)c1occc1C2=O | 6 | 6 | . | 17 | 92* | 139*
C[C@@H]1CCCCO[C@H](CN(C)S(=O)(=O)c2cccs2)[C@@H](C)CN([C@@H](C)CO)C(=O)c2cc(NS(=O)(=O)c3cn(C)cn3)ccc2O1 | . | . | . | . | 2 | .
Cn1c(=O)cc(OCCCC(=O)NC2CCCC2)c2ccccc21 | 45* | 3 | -3 | 1 | . | -2
C[C@@H]1CN([C@H](C)CO)C(=O)c2cc(NC(=O)Nc3cccc4ccccc34)ccc2O[C@@H]1CN(C)C(=O)NC1CCCCC1 | . | . | . | . | -4 | .
Oc1ccc(/C=N/N2CCCCC2)c(O)c1O | 1 | -8 | 7 | 5 | 39* | 21
C[C@@]12C(=O)Nc3cc(F)ccc3C(=O)N1[C@H]1c3ccccc3OC[C@@H]1[C@@H]2c1ccccc1 | 26* | 0 | -9 | 0 | . | .
CN(C)CCNC(=O)c1cccc(S(=O)(=O)Nc2ccccc2F)c1 | 1 | 1 | 1 | 0 | 49* | -1
CCOC(=O)N1CCN(C(=O)CN(C)S(=O)(=O)c2ccc3c(c2)c(=O)n(C)c(=O)n3C)CC1 | 1 | 3 | -5 | 0 | 42* | -1
O=C(Oc1ccc(=O)n(-c2ccccc2)n1)c1cccc(Cl)c1 | 1 | -39 | 44* | 0 | . | 1
C[C@H](CO)N1C[C@H](C)[C@@H](CN(C)C(=O)NC2CCCC2)Oc2ncc(-c3ccccc3F)cc2C1=O | . | . | . | . | 3 | .
CCC[C@@H](CN1CCC[C@H]1CN1C(N)=NC[C@@H]1Cc1ccccc1)N1C[C@@H](Cc2ccccc2)N(CCc2ccc(Cl)c(Cl)c2)C1=N | 2 | -2 | -3 | -1 | 45* | .
COc1ccc2c(c1)OC[C@H]1[C@H]2N2C(=O)c3ccc(C)cc3NC(=O)[C@@]2(C)[C@H]1c1ccccc1 | 48* | -8 | 1 | -2 | . | .
Nc1ccc(-c2cc(NC=O)c3ncc(-c4cccc(C(F)(F)F)c4)n3c2)cn1 | 29* | . | . | . | -1 | 7
C[C@@H]1CN([C@@H](C)CO)C(=O)c2cc(N(C)C)ccc2O[C@@H](C)CCCCO[C@H]1CN(C)C(=O)Nc1cccc2ccccc12 | . | . | . | . | -2 | .
COc1cc(/C=C2/SC(=S)N(CC(=O)O)C2=O)ccc1OC(=O)c1cccs1 | -2 | -3 | . | -5 | 5 | 8
SMILES | Glyco luc inh | Keap1 Nrf2 FP | HDAC3 inhib | C-LANA FP | Casp6 inh | NSD2 inh
O=C(NCC[C@H]1CC[C@H](NS(=O)(=O)c2ccc(F)cc2)[C@H](CO)O1)Nc1ccc(Cl)cc1 | . | . | . | . | -3 | .
CCOC(=O)CN1C(=O)S/C(=C\c2ccc(-c3ccc(C(=O)O)c(Cl)c3)o2)C1=O | 2 | -3 | 9 | 7 | 49* | 37
C[C@@H]1CN([C@@H](C)CO)S(=O)(=O)c2ccc(-c3ccncc3)cc2O[C@H]1CN(C)C(=O)c1ccc2c(c1)OCO2 | . | . | . | . | 2 | .
CCCNC(=O)Nc1ccc2c(c1)C(=O)N(C)C[C@@H](OC)[C@H](C)CN(Cc1cccnc1)[C@H](C)CO2 | . | . | . | . | 1 | .
Cc1nc([N+](=O)[O-])c(C(=O)OCc2ccccc2Br)n1C | -2 | 3 | 3 | -2 | -2 | 1
C[C@@]12C(=O)Nc3ccc(Br)cc3C(=O)N1[C@H]1c3cc(Br)ccc3OC[C@@H]1[C@@H]2c1ccccc1 | 15 | -2 | -1 | 8 | -3 | .
COc1ccc2c(c1)C(=O)N1[C@H]3c4cc(Cl)ccc4OC[C@@H]3[C@H](c3ccccc3)[C@]1(C)C(=O)N2 | 38* | -3 | -7 | 2 | . | .
CCOC(=O)C1CCN(Cc2cc(Cl)c3ccccc3c2O)CC1 | 44* | 3 | -11 | 0 | . | 0
O=C(/C=C/c1cccc([N+](=O)[O-])c1)c1ccc2c(c1)OCCO2 | 31* | -1 | 1 | 1 | 1 | 1
O=C(Oc1ccc(-c2cnc3ccccc3n2)cc1)c1ccco1 | -9 | -6 | -3 | -1 | . | -1
CC1C=CC=CC=CC=CC=CC=CC=CC(OC2OC(C)C(O)C(N)C2O)CC2OC(O)(CC(O)CC(O)C(O)CCC(O)CC(O)CC(=O)OC(C)C(C)C1O)CC(O)C2C(=O)O (stereo unspecified) | 5 | -18 | . | 68* | . | 5
CCCCN(CC)CCNC(=O)c1cc2c(-c3ccc(Cl)cc3)nn(C)c2s1 | 18 | -4 | -75 | -8 | 1 | 11
C/C=C/c1cnc2c(c1)C(=O)N([C@@H](C)CO)C[C@@H](C)[C@H](CN(C)C(=O)Nc1c(C)noc1C)O2 | . | . | . | . | -2 | .
CN(C)CCNc1ccc2nnn3c4ccc(O)cc4c(=O)c1c23 | ? | -3 | . | -20 | 3 | .
O=C(Nc1ccc(F)cc1)N1C[C@@H]2[C@H](c3ccccc31)[C@@H](CO)N2C(=O)c1ccncc1 | . | . | . | . | -2 | .
Cc1ccccc1-c1cc(=O)c2c(O)cccc2o1 | 1 | -5 | 2 | 0 | -3 | .
O=C(N/N=C/c1coc2ccccc2c1=O)c1ccccc1 | -2 | -4 | 22 | -1 | 2 | 0
